Out of some 48,000 compounds screened, about 13,000 (27%) showed an effect of 50% or more. This is one part of the list.
Each compound was assayed on Wolbachia pipientis (assay: Anti-Wolbachia Cell-Based Screen). Conditions: 5 µM.
Format: functional
Set-up: scale not given: in the data most compounds retested in dose-response had high values

Row | Compound | Percent Effect [%]
1 | Cc1nc(Cn2c3c(ccc2=O)CC(NC(N)=O)CC3)cs1 (stereo unspecified) | 99.56
2 | Cn1cc(C2CC3(CCN(C(=O)c4ccsc4)CC3)NC2=O)cn1 (stereo unspecified) | -8.602
3 | COc1cc(CNCCC(N)=O)c2c(c1)CC(C)O2 (stereo unspecified) | 0.4704
4 | COc1cccc(C(O)CN2CCN(C(=O)c3ccsc3)CC2)c1 (stereo unspecified) | 4.323
5 | O=C(c1csnn1)N1CCc2[nH]nc(COc3cccc(Cl)c3)c2C1 | 7.373
6 | CN(Cc1ccco1)C(=O)CN1CCCCC1Cn1cccn1 (stereo unspecified) | 4.659
7 | Cc1ccc(CNC2(Cc3cc(-c4cccc(O)c4)on3)COC2)o1 | -8.459
8 | Cc1cc(C)c(CNC(=O)N2CCCC2c2ccc(F)cc2)c(=O)[nH]1 (stereo unspecified) | 86.68
9 | CC(=O)Nc1ccc2nc(-c3nccn3CCCN(C)C)ccc2c1 | 3.374
10 | O=C(C1CCC1)N1CCCn2nc(CNc3ncccn3)cc2C1 | 131.9
11 | CC1CCN(C(=O)CCN2Cc3ccccc3C[C@H]2C(N)=O)C1 (stereo partly specified) | -2.608
12 | CC(CNC(=O)Nc1cn[nH]c1)N1CCc2ccccc2C1 (stereo unspecified) | -5.86
13 | O=C(N[C@@H]1CCNC[C@H]1O)c1ccc(F)c(F)c1 | 7.783
14 | COc1cccc(OCC2CCCN(C(=O)CCc3cc(O)no3)C2)c1 (stereo unspecified) | -4.281
15 | CCCC(C)C(=O)N1CCC(c2cc(N3CCOCC3)nc(C)n2)CC1 (stereo unspecified) | 8.426
16 | Cc1cnc(C(=O)N2CCC(COCc3ccccc3)C2)cn1 (stereo unspecified) | 0.6759
17 | Cc1cc2ccncc2n1CC1(O)CCN(C(=O)c2ccncc2)CC1 | 105.6
18 | COc1cc(CNC(=O)NCc2c(C)cc(C)[nH]c2=O)ccc1C | 1.509
19 | CCn1ncc2c1NC(=O)C(C#N)C21CCCC1 (stereo unspecified) | 21.97
20 | CC(C)Cc1ccc(C(=O)Cn2cnnc2[S+](C)[O-])cc1 (stereo unspecified) | 22.36
21 | CC(C)c1noc([C@@H]2C[C@H](NS(=O)(=O)Cc3ccccc3)CN2C)n1 | -6.361
22 | Cn1ccnc1SCCNC(=O)CC1CCc2ccccc21 (stereo unspecified) | -4.259
23 | O=c1[nH]c(-c2ccc(F)cc2)nc2c1CCNC2 | -26.62
24 | CNc1nc(C2CCCN2C(C)=O)nc2c1CN(C1CCCC1)CC2 (stereo unspecified) | 121.2
25 | CN(Cc1ccccc1O)C(=O)NC1CCCN(c2ncccn2)C1 (stereo unspecified) | -16.23
26 | O=C(Nc1c(N2CCCC2)cccc1N1CCCC1)c1ccccn1 | -1.766

Row | Compound | Percent Effect [%]
27 | C=Cn1ncc(CN2C[C@@H]3CCCN3C[C@H]2CCSC)c1C | -0.7089
28 | CC(=O)N1CCN(Cc2ccsc2)CC2(CC(=O)N(C)C2)C1.O=C(O)C(F)(F)F (stereo unspecified) | 101.7
29 | NC(=O)C1CN(C(=O)NCC2(c3ccc(F)cc3)CCC2)CCO1 (stereo unspecified) | 2.915
30 | O=C(NCC1CC1)[C@H]1CC[C@@H]2[C@@H](CCN2Cc2ccoc2)O1 | 3.009
31 | O=C1C(NCc2cccc(O)c2)CCN1Cc1ccccc1 (stereo unspecified) | 0.7589
32 | CC(C)CC(=O)N1CC[C@H]2N(C)CC[C@@]2(C(=O)Nc2cccnc2)CC1.O=C(O)C(F)(F)F.O=C(O)C(F)(F)F | 92.3
33 | Cn1cc(CN2CCc3c(COCc4ccncc4)cncc3C2)cn1 | 11
34 | Cc1nc(N2CCN(C(=O)c3ccccc3)CC2)cc(-n2ccnc2)n1 | -0.4006
35 | CN(C)C(=O)CN1CCN(C(=O)c2cnn(-c3ccccc3Cl)c2)CC1 | 104.8
36 | Cc1csc(N(C)C(=O)C2CC(=O)N(c3ccccc3F)C2)n1 (stereo unspecified) | 1.281
37 | Cn1cccc1C1CCCN1C(=O)NCCCn1cccn1 (stereo unspecified) | -1.835
38 | O=C(Cc1ccccc1F)NCC1CCN(CCN2CCOCC2)C1 (stereo unspecified) | 8.19
39 | Cc1c(Br)cccc1C(=O)NCc1cnn(C)c1 | -14.4
40 | CC(C)CN(Cc1ccc(O)c(C(=O)O)c1)Cc1ccccn1 | -5.995
41 | CCn1ccc(C(=O)NCCCN2CCOCC2)n1 | -2.896
42 | CN(C)Cc1cccc(-c2cccnc2C(=O)NCc2ccccn2)c1 | 107.8
43 | Cc1cccc(N2CC[C@H]3[C@H](CO[C@@H]3CN(C)Cc3ccco3)C2)n1.O=C(O)C(F)(F)F.O=C(O)C(F)(F)F | 52.12
44 | CC(O)C1CCN(C(=O)Nc2nc(-c3ccccc3)ns2)CC1 (stereo unspecified) | -6.98
45 | N#Cc1cnn(CCN2CCOC(CNc3cccnn3)C2)c1 (stereo unspecified) | -39.45
46 | CC(C)c1cnc(CN(C)C2CCN(CCc3ccncc3)C2)o1 (stereo unspecified) | -3.327
47 | O=c1n(Cc2ccccn2)nc(C2CCNCC2)n1Cc1ccccc1 | -4.835
48 | O=C1CC(C(=O)Nc2nnc(-c3ccccn3)[nH]2)c2ccccc2N1 (stereo unspecified) | -11.02
49 | Cc1ccc(NCCCNC(=O)C2CC3(CCNCC3)CN2C)nc1 (stereo unspecified) | -3.217
50 | O=C(NCCN1CCCC1)c1cc2c(s1)CCN2C(=O)c1ccccc1 | 91.37
51 | O=C(NCC1CC1)C1CCC2(CCN(C(=O)c3cccnc3)CC2)O1.O=C(O)C(F)(F)F (stereo unspecified) | 93.2
52 | Cc1noc(C)c1CN1CCN(Cc2nccn2C)C(C)C1 (stereo unspecified) | -9.694

Row | Compound | Percent Effect [%]
53 | CC(=O)c1cc(CC(=O)NCc2ccc(CN(C)C)cc2)cs1 | -9.398
54 | O=c1n(CC2COCCO2)nc(CC2CCNCC2)n1-c1ccccc1 (stereo unspecified) | 28.69
55 | Cn1cc(CN2CC[C@@H](NS(C)(=O)=O)[C@@H]2Cc2cccnc2)cn1.O=C(O)C(F)(F)F.O=C(O)C(F)(F)F | 0.0713
56 | COc1ccc(CCN2CCCC(n3cncn3)C2)cc1 (stereo unspecified) | -2.484
57 | C=C1c2ccccc2C(=O)N1CCC(=O)N1CCNC(=O)C1 | -10.5
58 | CCn1cc(S(=O)(=O)NC(CO)Cc2ccccc2)cn1 (stereo unspecified) | -18.17
59 | CS(=O)(=O)N[C@@H]1COC[C@@H]2CN(Cc3ccco3)C[C@@H]21 | 121.7
60 | Cc1n[nH]cc1CNC(=O)Nc1cccc(OCC(F)(F)F)c1 | -23.93
61 | O=C(NCCn1nc(-n2cncn2)ccc1=O)c1ccsc1 | 90.98
62 | CCS(=O)(=O)N1CCC2(CN(C(=O)c3cn(C)cn3)C2)C1 | -4.508
63 | NC(=O)CN1CCC(c2csc(Nc3cnccn3)n2)CC1 | 117.3
64 | Cn1nccc1CNC(=O)Cn1nc(C(F)(F)F)cc1C1CC1 | 104.1
65 | CN1CCN(c2ccc(C(=O)N3CCCC(c4ncc[nH]4)C3)cc2)CC1 (stereo unspecified) | -9.853
66 | O=C(O)C(F)(F)F.c1csc(CN2Cc3nccn3CC(Cn3cncn3)C2)n1 (stereo unspecified) | -6.751
67 | COc1ncc(C)cc1NC(=O)COc1ccccc1F | -12.82
68 | Cc1cc(NCc2nnc3n2CCCCC3)n2nc(C)c(C)c2n1 | -13.55
69 | COc1cnc(N2CCN(C)CC2)nc1-c1ccnn1C | -15.65
70 | CCc1nc(CN2CCCN(CC(=O)Nc3cccnc3)CC2)no1 | 22.91
71 | COc1ccc2c(ccn2CC(=O)N2CCCC2Cn2cccn2)c1 (stereo unspecified) | 2.808
72 | COCCN1C(=O)CC[C@]12CC[C@@H](NCc1cccc(C)n1)CC2.O=C(O)C(F)(F)F | -11.86
73 | Cn1cc(-c2cnc3n2CCC32CCN(S(C)(=O)=O)CC2)cn1 | 7.243
74 | CC(C)C(c1cccnc1)N(C)C(=O)Cc1ccc(O)cc1 (stereo unspecified) | -17.69
75 | Cc1ccccc1C1CCN(C(=O)CCNS(C)(=O)=O)C1 (stereo unspecified) | -0.3491
76 | CC(=O)N1CC[C@@H]2O[C@@H](COCc3csc(C)n3)CC[C@@H]21 | -30.94
77 | CCCS(=O)(=O)N1C[C@@H]2COC[C@]2(CN2CCOCC2)C1.O=C(O)C(F)(F)F | -7.734
78 | CN(Cc1cccnc1)C[C@@H]1OC[C@H]2CN(Cc3ccoc3)CC[C@H]21.O=C(O)C(F)(F)F.O=C(O)C(F)(F)F.O=C(O)C(F)(F)F | 6.292

Row | Compound | Percent Effect [%]
79 | COc1ccc2c(c1)C(=O)N(C)C1(CCN(C(=O)OC(C)(C)C)CC1)N2 | -17.46
80 | O=C(NC1(C(=O)O)CCCC1)C1Cc2cc(F)ccc2O1 (stereo unspecified) | -1.866
81 | Cc1cc(CNc2ccc(-c3nc(C4CC4)no3)cn2)no1 | -5.978
82 | O=S(=O)(NCC1(O)CCOc2ccccc21)c1cccs1 (stereo unspecified) | -3.854
83 | c1ccc2oc(CN3CCCCC3Cn3cncn3)nc2c1 (stereo unspecified) | 109.3
84 | O=C(NCCn1cnc(C2CCCC2)cc1=O)c1ccc(=O)[nH]n1 | -1.303
85 | CC(C)Cc1ccc(S(=O)(=O)Nc2ccc(=O)n(C)c2)cc1 | -23.57
86 | COc1ccc(-c2c(C)nn3c(=N)c(C#N)n[nH]c23)cc1OC | 107.4
87 | Cc1ccc(NC(=O)C2=CN=S=N2)cc1 | -3.511
88 | CC(C)COC(C)C(=O)N1CCN(S(C)(=O)=O)CC1 (stereo unspecified) | -15.22
89 | Cc1cc(-n2cncn2)ccc1C(=O)Nc1ccc(N2CCCC2)cn1 | -10.21
90 | COCC(=O)N1Cc2cn(C)nc2C(COc2cccnc2)C1 (stereo unspecified) | -3.351
91 | COc1ccc2c(ccn2CCC(=O)/N=c2\[nH]nc(C3CCCO3)s2)c1 (stereo unspecified) | 126.4
92 | NCC1Cc2cccc(-c3nccc(N4CCC(O)CC4)n3)c2O1 (stereo unspecified) | -9.933
93 | CC(C)OCCS(=O)(=O)N1CCN(Cc2ccco2)CC1 | -6.984
94 | COCC1c2c(cnn2CC2CC2)CCN1Cc1cc(C)on1.O=C(O)C(F)(F)F.O=C(O)C(F)(F)F (stereo unspecified) | 63.1
95 | CN(CCCN1CCOCC1)[C@@H]1c2ccccc2C2(CCNCC2)[C@H]1O | 1.971
96 | CNc1nc(N2C[C@H](NC(=O)CCOC)[C@@H](C3CC3)C2)nc2c1CCC2 | -18.85
97 | c1cc(CNCC2CNc3ccnn3C2)cc(N2CCOCC2)n1 (stereo unspecified) | 104.3
98 | Cn1ccnc1CNC1CCCN(Cc2noc(C3CC3)n2)C1 (stereo unspecified) | -20.64
99 | CCOC(=O)C1CN(C(=O)C2CCOCC2)Cc2ncn(CC)c21 (stereo unspecified) | 3.509
100 | CN(CCc1cn[nH]c1)Cc1nc(Cc2cccc(F)c2)no1 | -20.63
101 | Cc1cc(C)nc(CN(C)C(=O)c2ccccc2C2CCNC2)c1 (stereo unspecified) | -11.76
